Each structure is given as a SMILES string. About 400 (0.57%) of roughly 70,000 compounds were called active. What follows is part of a selection rich in actives, with near analogues and random picks from the rest. A number with no mark means an inactive call. No stated cut-off is given here; in the data, active means FP signal below about 40; inactive means the rest.

The assay concerns RMI core complex (RMI1/RMI2) binding to FANCM MM2 peptide, human. As to the kind of experiment: disruptors of RMI1/RMI2 association with MM2 peptide – biochemical, fluorescence polarization, human, primary screen (AID 1159607). To be noted: RMI core complex with F-MM2 peptide, at 33 µM, stronger effect = lower value. In general terms: In fluorescence polarisation assays a small probe gives low polarisation when free and higher when bound to something large.
`Cc1ccc2nc(N(CCN(C)C)C(=O)c3ccc(S(=O)(=O)N4CCCCCC4)cc3)sc2c1`: the FP signal (polarization) was 90.
The value for `COc1ccccc1CCNC(=O)CSc1nnc2ccc(-c3cccnc3)nn12` was 55; that for `COc1ccc(Cl)c2sc(NNC(=O)c3ccc(S(=O)(=O)N4CCc5ccccc5C4)cc3)nc12` was 11 (active).
With `SCCc1nc2ccccc2[nH]1`, the FP signal (polarization) is 63.
The same measure for `Cc1ccc(C(C)C)c(OCCCn2c3ccccc3c3nc4ccccc4nc32)c1`: 27 (active).
The same measure for `COC(=O)c1c(NC(=O)CCS(=O)(=O)c2ccc(Cl)cc2)sc2c1CCC(C)C2` (centres undefined): 96.
The same measure for `Cc1c(NC(=S)Nc2ccc3c(c2)OCO3)c(=O)n(-c2ccccc2)n1C`: 59; for `CCOC(=O)N1CCN(C(=O)COc2coc(CN3CCc4ccccc43)cc2=O)CC1`: 57; for `COc1ccc(-c2csc3c(=O)n(Cc4cc(=O)n5ccccc5n4)cnc23)cc1OC`: -23 (active).
For `O=C(CSc1nnc(NC(=O)c2ccc(Br)o2)s1)Nc1cc(C(F)(F)F)ccc1Cl`, the FP signal (polarization) was 64.
The value for `CC(=O)c1cccc(NC(=O)CSc2cc(C)c3ccccc3n2)c1` was 77; that for `Cc1nc2c(=O)n(Cc3cccc(F)c3)nc(-c3ccco3)c2s1` was 62; that for `COC(=O)c1cccn1-c1ccc(F)cc1` was 56.
The same measure for `COc1ccc(-c2cc(C(F)(F)F)n3nc(C(=O)Nc4cc5c(cc4[N+](=O)[O-])OCCO5)cc3n2)cc1`: 37; for `Clc1ccc(C=Nc2cccnc2)c(Cl)c1`: 63.
The value for `O=C(NCCc1ccccc1)NCC(c1ccsc1)N1CCOCC1` (centres undefined) was 64; that for `N#CC(C#N)=C1SCN(c2cccc(Cl)c2)CS1` was -20 (active).
For the compound `CCOC(=O)c1oc2ccccc2c1NC(=O)c1cccc(N2C(=O)CCC2=O)c1`, the FP signal (polarization) was 74.
The value for `COc1ccc2oc(-c3csc(NC(=O)C4COc5ccccc5O4)n3)cc2c1` (centres undefined) was 66; that for `CC1=NN(c2ccccc2)C(=O)C1=Cc1c(C)[nH]n(-c2ccccc2)c1=O` was 53.
The value for `CSc1ccc2nc(NC(=O)c3ccc(S(=O)(=O)N4CCc5ccccc5C4)cc3)sc2c1` was 70.
The same measure for `COc1ccc(-c2nnc(NC(=O)/C=C/c3ccccc3Cl)o2)c(OC)c1`: 35 (active).
With `CC(C)Oc1ccc(C(=O)NCC(c2ccsc2)N2CCCCCC2)cc1` (centres undefined), the FP signal (polarization) was 75.
The value for `CCOC(=O)c1c(NC(=O)c2ccc(C(=O)OC)cc2)sc2c1CCC2` was 75; that for `COCCN1C(=O)C2N=NN(c3ccccc3)C2C1=O` (centres undefined) was 66; that for `CCc1ccccc1NC(=O)C(=O)NCCCN1CCOC(c2ccccc2)C1` (centres undefined) was 72.
The same measure for `O=C(Nc1ccc(OC(F)(F)F)cc1)c1cnc2sccn2c1=O`: 64; for `COc1ccc(-c2noc(Cn3cnc4c(nnn4Cc4cccc(F)c4)c3=O)n2)cc1`: 76.
The value for `COc1ccc(S(=O)(=O)CC(=O)Nc2cc(C)nn2-c2nc3ccccc3s2)cc1` was 78.
Turning to `CCOc1ccc(S(=O)(=O)Nc2ccc3c(c2)CN(C(=O)C2CC2)CC3)cc1F`, the FP signal (polarization) was 66.
In the case of `Cc1ccc2c(c1)N(C(=O)Cn1nc3ccc(S(=O)(=O)C(C)(C)C)nn3c1=O)CCO2`, the FP signal (polarization) is 64.
The value for `O=C(CN1C(=O)c2ccccc2C1=O)Nc1nnc(-c2ccco2)o1` was 63; that for `COC1C=CC23c4cc5c(cc4CN(CC2O)[C@@H]3C1)OCO5` (some centres undefined) was 63.
`OCc1cnc(SCc2ccc(Cl)c(Cl)c2)n1Cc1ccc(F)cc1`: the FP signal (polarization) was 67.
The value for `Cc1ccc(NC(=O)C(=O)Nc2cc(F)ccc2F)cc1N1CCCC1=O` was 54.
The value for `O=C(CSc1nnc(NC(=O)c2c(F)cccc2Cl)s1)Nc1ccc(Br)cc1` was 61; that for `O=C(Nc1ccccc1-c1nc2ccccc2s1)c1ccc(Cl)s1` was 60; that for `CC1=NN(CCN2CCCCC2)c2nc3c(c(=O)n(CCN4CCCCC4)c(=O)n3C)n2C1C` (centres undefined) was 65.
On to `COC(=O)c1cc(OC)c(OC)cc1NC(=O)C1Cc2ccccc2C(=O)O1` (centres undefined), for which the FP signal (polarization) is 56.
The same measure for `Cc1ccc(S(=O)(=O)/C(C#N)=C/N2CCN(c3cccc(Cl)c3)CC2)cc1C`: 71; for `C=CCn1c(SCCC(=O)Nc2scc(-c3ccc(Cl)cc3)c2C(=O)OCC)nc2sc3c(c2c1=O)CCC(C)C3` (centres undefined): 84.
The value for `O=C(c1cccc(C(F)(F)F)c1)N1CCC(c2nnc(C3CC3)s2)CC1` was 61; that for `NC(=O)c1c(NC(=O)CCSc2ccc(Cl)cc2)sc2c1CCCCC2` was 102.
The value for `COC(=O)Nc1ccc2c(c1)C(=O)N(C)c1ccccc1O2` was 57.
In the case of `O=C(Nc1ccc(Br)cc1)Nc1c[nH]c2ccccc12`, the FP signal (polarization) was 56.
The value for `O=c1c2scc(-c3ccccc3)c2ncn1Cc1ccccc1` was 64.
The same measure for `COc1ccc2nc(-c3ccc(NC(=O)c4c(F)cccc4Cl)cc3)cn2n1`: 122.
The value for `COc1ccc2nc(-c3ccc(F)c(NC(=O)c4ccccc4C(F)(F)F)c3)cn2n1` was 87.
Turning to `O=C(Cn1cnc(-c2ccc(F)cc2)cc1=O)N1CCN(c2cccc(Cl)c2)CC1`, the FP signal (polarization) is 70.
The same measure for `O=C(COc1ccc(Cl)cc1)Nc1ccc2c(c1)C(=O)NCCO2`: 60; for `CCc1nnc(NC(=O)CSc2ccc3nc(-c4ccccc4)cn3n2)s1`: 55; for `O=C(Cn1c2c(c(=O)n(C3CCCCC3)c1=O)CCC2)Nc1ccc2c(c1)OCCO2`: 58.
As for `C=CCn1c(SCC(=O)Nc2nsc(-c3ccccc3)n2)nc2scc(-c3ccco3)c2c1=O`, the FP signal (polarization) was 98.
The same measure for `CC1CCCCC1NC(=O)C(=O)c1cn(CC(=O)N2CCCCC2)c2ccccc12` (centres undefined): 56.
As for `Cc1cccnc1N=Cc1cc(Cl)cc(Cl)c1O`, the FP signal (polarization) is 29 (active).
The same measure for `CCCOc1ccc(S(=O)(=O)N2CCN(c3ccc(F)cc3)CC2)cc1C`: 66; for `Cc1[nH]c(=O)[nH]c(=O)c1CCC(=O)Nc1ccc(F)c(Cl)c1`: 60; for `CCC(CC)C(=O)Nc1nnc(SCc2cc(=O)c(OC(=O)c3ccc(S(=O)(=O)N(CC)CC)cc3)co2)s1`: 53.
The same measure for `CS(=O)(=O)c1ccc(Nc2nc(C(=O)NC3CC3)cs2)cc1`: 62; for `c1ccc(-c2nc(SCc3nc4ccccc4[nH]3)oc2-c2ccccc2)cc1`: 64.
The value for `Cn1c(SCC(=O)NCc2ccc(F)cc2)nc2cc(-c3ccccc3)sc2c1=O` was 104.
For `COc1ccc(CCS(=O)(=O)Nc2ccc3c(c2)N(C)C(=O)C(C)(C)CO3)cc1`, the FP signal (polarization) is 67.
As for `CCn1cc(NC(=O)N2CCc3ccccc32)c2ccccc21`, the FP signal (polarization) is 53.
With `Nc1c(C(=O)c2cccc(Br)c2)sc2nc3c(c(-c4cccs4)c12)CCCC3`, the FP signal (polarization) is -15.

These data come from PubChem BioAssay AID1159607 (Small Molecule Screening Facility, UW Madison, 2016).
